Reference: PubChem BioAssay
Active and inactive are the calls of the source.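 The calls were made as follows, unless noted: active = visually confirmed hit in the image check and inhibition above 20%; inconclusive = visually confirmed hit but inhibition not above 20%; inactive = no visual hit in the image check.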

Experiments:
[1] = inhibitors of TNFa-induced NFkB p65 translocation, primary screen, imaging, HUVEC, MLSMR starter and 10KST1 sets (AID 438;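 active = inhibition above 20% together with a positive visual image hit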;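 also: compound added about 3h40 before a 20 min TNFalpha stimulation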;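 as to inhibition: signal is the nuclear over cytoplasmic p65 intensity ratio per well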); settings: HUVEC TNFa-induced p65 nuclear translocation; cell count: measured here: nuclei count (cytotoxicity indicator), at 2.08 µM; inhibition: at 2 µM, stronger effect = higher value, 0% TNFa-plus-vehicle, 100% no-TNFa wells
[2] = inhibitors of mutant huntingtin aggregation, primary screen, imaging, exon1htt(103Q)mCFP cells, high-content imaging (AID 483;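 active = visual image review flags a hit and inhibition of aggregation exceeds 20%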;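 also: compound exposure lasted 3 days before fixation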;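 as to nuclei count: percent of the per-plate median nuclei count of sample wells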); settings: exon1htt(103Q)mCFP cell line, aggregate imaging, at 2 µM; inhibition of aggregation: stronger effect = higher value; nuclei count: measured here: cell count, toxicity
[3] = inhibitors of E-selectin induction by TNFa, primary screen, imaging, HUVEC, immunofluorescence, MLSMR starter and 10KST1 sets (AID 487); settings: HUVEC TNFalpha-induced E-selectin immunofluorescence imaging, at 2 µM; inhibition: stronger effect = higher value; nuclei count: measured here: cell number, toxicity;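 as to inhibition: signal is fraction of cell area covered by stained E-selectin grains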;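 as to nuclei count: 100% = median nuclei count of all wells on the same plate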
[4] = biological target: Voltage-gated potassium channel subunit beta-2 (Rattus norvegicus) (UniProt P62483); assay: KvBeta enzyme negative modulators, primary screen, biochemical, NADPH fluorescence (AID 622;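 active = fluorescence slope higher than the sample average by over 3 SD, cut at about -0.22 in these data, passing the limit was not always enough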;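 also: slope of raw intensity against log time taken from 70 to 1610 s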); settings: recombinant KvBeta, 4-cyanobenzaldehyde reduction, at 10 µM, stronger effect = higher value
Chain of Voltage-gated potassium channel subunit beta-2 (Rattus norvegicus) (P62483 whole entry, looked up): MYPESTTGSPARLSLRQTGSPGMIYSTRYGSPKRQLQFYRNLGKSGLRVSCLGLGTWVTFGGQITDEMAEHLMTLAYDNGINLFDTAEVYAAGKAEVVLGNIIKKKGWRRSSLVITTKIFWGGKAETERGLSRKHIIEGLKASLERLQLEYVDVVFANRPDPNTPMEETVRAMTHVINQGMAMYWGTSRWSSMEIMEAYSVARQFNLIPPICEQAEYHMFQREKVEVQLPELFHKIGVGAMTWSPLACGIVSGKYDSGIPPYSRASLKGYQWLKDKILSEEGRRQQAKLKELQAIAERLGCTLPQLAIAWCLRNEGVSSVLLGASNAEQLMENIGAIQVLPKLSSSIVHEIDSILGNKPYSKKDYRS

[5] = biological target: Voltage-gated potassium channel subunit beta-2 (Rattus norvegicus) (UniProt P62483); assay: KvBeta positive modulators, primary screen, biochemical, NADPH fluorescence (AID 623;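 active = NADPH fluorescence slope more negative than the mean of all samples by about 3 SD, 99.7% confidence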;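 also: fluorescence intensity change per second fitted from 20 to 320 s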); settings: Recombinant KvBeta, NADPH fluorescence decrease slope, 10 min; at 10 µM; stronger effect = lower value
[6] = biological target: Alpha-2C adrenergic receptor (Homo sapiens) (UniProt P18825); assay: modulators of alpha2C/GIRK thallium flux, primary screen, cell-based, HEK293 alpha2C/GIRK1/2 (AID 624;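 active = fluorescence slope after compound addition differing from the mean of all screened samples at 99.7% confidence, in either direction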;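 also: slope of fluorescence ratio to pre-addition baseline per second over 15 to 24 s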); settings: thallium flux BTC fluorescence, at 10 µM, actives lie on both sides
Chain of Alpha-2C adrenergic receptor (Homo sapiens) (P18825 whole entry, looked up): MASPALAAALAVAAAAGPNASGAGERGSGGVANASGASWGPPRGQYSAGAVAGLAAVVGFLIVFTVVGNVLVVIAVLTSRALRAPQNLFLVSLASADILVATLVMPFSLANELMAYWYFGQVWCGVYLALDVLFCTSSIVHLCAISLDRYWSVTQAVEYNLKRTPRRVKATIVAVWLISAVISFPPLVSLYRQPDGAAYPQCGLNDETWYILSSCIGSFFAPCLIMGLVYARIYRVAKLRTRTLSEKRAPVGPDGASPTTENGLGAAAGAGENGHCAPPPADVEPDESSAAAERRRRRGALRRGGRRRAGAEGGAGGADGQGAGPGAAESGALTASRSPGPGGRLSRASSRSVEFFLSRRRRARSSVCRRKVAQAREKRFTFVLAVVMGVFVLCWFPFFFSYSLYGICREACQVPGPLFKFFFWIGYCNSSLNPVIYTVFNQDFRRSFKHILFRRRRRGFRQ

[7] = inhibitors of Sendai virus-induced IRF3 signaling, primary screen, TLR/RLR signaling modifier project, cell-based, Sendai virus stimulus, luciferase, 10K MLSCN set (AID 602276;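 active = inhibition at or above 50% at 10 µM; inactive = inhibition below 50%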;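 also: firefly luciferase from ISG56 promoter only with Renilla not read in this screen; 0% = Sendai virus plus DMSO and 100% = medium plus DMSO without virus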); settings: HEK293 RL24 IRF3 luciferase reporter, at 10 µM, stronger effect = higher value
[8] = inhibitors of poly I:C-induced TLR3 signaling, primary screen, cell-based, poly I:C stimulus, luciferase, 10K MLSCN set (AID 602277;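 active = inhibition of the reporter signal at or above 50%; inactive = inhibition below 50%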); settings: HEK293-TLR3 RL24 IRF3 luciferase reporter, at 10 µM, stronger effect = higher value

CCCCN(Cc1cc2cc(OC)ccc2[nH]c1=O)C(=O)c1ccccn1
cell count [1]: 339
inhibition [1]: -17.9% (inactive)
inhibition of aggregation [2]: -18.3% (inactive)
nuclei count [2]: 101%
inhibition [3]: -11.8% (inactive)
nuclei count [3]: 89.4%
fluorescence slope [4]: -0.332 (inactive)
NADPH fluorescence slope [5]: -6.3e-05 (inactive)
slope [6]: 0.00511 (inactive)
inhibition [7]: -4.21% (inactive)
inhibition [8]: 98.1% (active)

CC(C)(C)SCCNC(=O)CSc1ccccc1
cell count [1]: 636
inhibition [1]: -11% (inactive)
inhibition of aggregation [2]: 8.5% (inactive)
nuclei count [2]: 93%
inhibition [3]: -42.9% (inactive)
nuclei count [3]: 78.7%
fluorescence slope [4]: -0.586 (inactive)
NADPH fluorescence slope [5]: -2.1e-05 (inactive)
slope [6]: 0.00555 (inactive)
inhibition [7]: -20.5% (inactive)
inhibition [8]: -23.4% (inactive)

CS(=O)(=O)NCCSCc1c(F)cccc1Cl
cell count [1]: 270
inhibition [1]: 5.5% (inactive)
inhibition of aggregation [2]: 0% (inactive)
nuclei count [2]: 106%
inhibition [3]: -41.6% (inactive)
nuclei count [3]: 96.6%
fluorescence slope [4]: -0.527 (inactive)
NADPH fluorescence slope [5]: -2.1e-05 (inactive)
slope [6]: 0.00448 (inactive)
inhibition [7]: 2.63% (inactive)
inhibition [8]: 0.999% (inactive)

c1ccc(Nc2ccccc2Nc2ccccn2)nc1
cell count [1]: 306
inhibition [1]: 4.4% (inactive)
inhibition of aggregation [2]: 21.6% (inactive)
nuclei count [2]: 88.1%
inhibition [3]: 8.5% (inactive)
nuclei count [3]: 90.5%
fluorescence slope [4]: -0.379 (inactive)
NADPH fluorescence slope [5]: -5.3e-06 (inactive)
slope [6]: 0.00758 (inactive)
inhibition [7]: 13% (inactive)
inhibition [8]: 25% (inactive)

O=C(Nc1nc2c(s1)CCCC2)C1COc2ccccc2O1 (centres undefined)
cell count [1]: 695
inhibition [1]: -13.1% (inactive)
inhibition of aggregation [2]: 30.9% (inactive)
nuclei count [2]: 110%
inhibition [3]: -26.2% (inactive)
nuclei count [3]: 114%
fluorescence slope [4]: -0.517 (inactive)
NADPH fluorescence slope [5]: -1.6e-05 (inactive)
slope [6]: 0.00646 (inactive)
inhibition [7]: 31% (inactive)
inhibition [8]: -19.8% (inactive)

O=C(c1ccco1)N(Cc1cc2ccccc2[nH]c1=O)C1CCCCC1
cell count [1]: 312
inhibition [1]: 4.8% (inactive)
inhibition of aggregation [2]: -13.6% (inactive)
nuclei count [2]: 114%
inhibition [3]: -42.1% (inactive)
nuclei count [3]: 115%
fluorescence slope [4]: -0.617 (inactive)
NADPH fluorescence slope [5]: 2e-05 (inactive)
slope [6]: 0.00525 (inactive)
inhibition [7]: -3.39% (inactive)
inhibition [8]: 6.38% (inactive)

CCn1c(SCc2nc3ccccc3c(=O)[nH]2)nnc1-c1cccnc1
cell count [1]: 628
inhibition [1]: -11.9% (inactive)
inhibition of aggregation [2]: -9.6% (inactive)
nuclei count [2]: 107%
inhibition [3]: -66.6% (inactive)
nuclei count [3]: 114%
fluorescence slope [4]: -0.525 (inactive)
NADPH fluorescence slope [5]: 7.8e-06 (inactive)
slope [6]: 0.00487 (inactive)
inhibition [7]: 21.2% (inactive)
inhibition [8]: 25% (inactive)

CCSC1=C(C#N)C(c2ccccc2OC)CC(=O)N1 (centres undefined)
cell count [1]: 631
inhibition [1]: -1.9% (inactive)
inhibition of aggregation [2]: -4.5% (inactive)
nuclei count [2]: 86.7%
inhibition [3]: -16.2% (inactive)
nuclei count [3]: 106%
fluorescence slope [4]: -0.436 (inactive)
NADPH fluorescence slope [5]: 1.7e-05 (inactive)
slope [6]: 0.00579 (inactive)
inhibition [7]: -0.399% (inactive)
inhibition [8]: 17.9% (inactive)

Cc1ccc(Nc2nc(N)nc(CN3CCCCCC3)n2)cc1
cell count [1]: 350
inhibition [1]: 6.8% (inactive)
inhibition of aggregation [2]: 2.4% (inactive)
nuclei count [2]: 96.1%
inhibition [3]: 69.8% (active)
nuclei count [3]: 88.8%
fluorescence slope [4]: -0.449 (inactive)
NADPH fluorescence slope [5]: -2.5e-05 (inactive)
slope [6]: 0.00438 (inactive)
inhibition [7]: 8.97% (inactive)
inhibition [8]: 24.6% (inactive)

C=CCc1cccc2cc(C(=O)NCc3cccnc3)c(=O)oc12
cell count [1]: 329
inhibition [1]: 3.5% (inactive)
inhibition of aggregation [2]: -4.3% (inactive)
nuclei count [2]: 101%
inhibition [3]: 4.6% (inactive)
nuclei count [3]: 117%
fluorescence slope [4]: -0.437 (inactive)
NADPH fluorescence slope [5]: 1.5e-05 (inactive)
slope [6]: 0.00312 (inactive)
inhibition [7]: -3.91% (inactive)
inhibition [8]: 20.3% (inactive)

Cc1onc(-c2c(Cl)cccc2Cl)c1C(=O)N1CCc2ccccc21
cell count [1]: 696
inhibition [1]: -5.8% (inactive)
inhibition of aggregation [2]: -0.7% (inactive)
nuclei count [2]: 93.6%
inhibition [3]: -30.8% (inactive)
nuclei count [3]: 92.5%
fluorescence slope [4]: -0.47 (inactive)
NADPH fluorescence slope [5]: -3.1e-05 (inactive)
slope [6]: 0.00899 (inactive)
inhibition [7]: 23.7% (inactive)
inhibition [8]: 23.2% (inactive)

COc1ccc(NC(=O)CSc2nnc(-c3ccccc3)n2N)cc1
cell count [1]: 438
inhibition [1]: 0% (inactive)
inhibition of aggregation [2]: 4.9% (inactive)
nuclei count [2]: 103%
inhibition [3]: -13.6% (inactive)
nuclei count [3]: 114%
fluorescence slope [4]: -0.38 (inactive)
NADPH fluorescence slope [5]: 9.8e-06 (inactive)
slope [6]: 0.00577 (inactive)
inhibition [7]: 15.8% (inactive)
inhibition [8]: 24% (inactive)

Cc1ccc2[nH]c(=O)c(CN(CCCN3CCOCC3)C(=O)Nc3cccc(Cl)c3)cc2c1
cell count [1]: 724
inhibition [1]: 21.3% (inactive)
inhibition of aggregation [2]: -15.9% (inactive)
nuclei count [2]: 89%
inhibition [3]: 8% (inactive)
nuclei count [3]: 131%
fluorescence slope [4]: -0.597 (inactive)
NADPH fluorescence slope [5]: -5.2e-05 (inactive)
slope [6]: 0.00418 (inactive)
inhibition [7]: 13.4% (inactive)
inhibition [8]: 4.8% (inactive)

O=C(CCn1c(=S)[nH]c2ccccc2c1=O)NCC1CCCO1 (centres undefined)
cell count [1]: 491
inhibition [1]: 9.4% (inactive)
inhibition of aggregation [2]: 6% (inactive)
nuclei count [2]: 99.2%
inhibition [3]: 8% (inactive)
nuclei count [3]: 109%
fluorescence slope [4]: -0.622 (inactive)
NADPH fluorescence slope [5]: -8.8e-06 (inactive)
slope [6]: 0.0038 (inactive)
inhibition [7]: 8.18% (inactive)
inhibition [8]: 2.45% (inactive)
